# Results from PubChem BioAssay AID1159580 (chemical genetic matrix, 2015).
# Out of some 5,500 compounds screened, about 2,000 (36%) were called active. Roughly 18% stayed inconclusive and do not appear here. Some of the results follow. Values without a mark were called inactive. Rule as the data show it: active = normalized growth mostly below about 0.91 (no sharp cut-off); inconclusive = no clear call, values can overlap the other calls; inactive = mostly above about 0.92.
# Experiment: chemical genetic growth profiling, strain panel (AID 1159580);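 also: tested at 20 µM; growth read once vehicle control cultures reached saturation at 30 °C; 1 = growth at the plate median or of vehicle wells; lower values mean less growth of the strain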
# Settings: S. cerevisiae deletion strains, growth OD
smiles,measurement,setting,value
C=C1CCC(=O)C(C)CCC2C1CC2(C)C (stereo unspecified),normalized growth,"locus YAL013W, strain DEP1, hits give low values",1.01
same,normalized growth,"locus YBR021W, strain FUR4, hits give low values",1
same,normalized growth,"locus YBR229C, strain ROT2, hits give low values",1.02
same,normalized growth,"locus YCL029C, strain bik1, hits give low values",0.993
same,normalized growth,"locus YDL035C, strain GPR1, hits give low values",1
same,normalized growth,"locus YDL074C, strain BRE1, hits give low values",1
same,normalized growth,"locus YDL101C, strain DUN1, hits give low values",1.03
same,normalized growth,"locus YDL134C, strain PPH21, hits give low values",1.03
same,normalized growth,"locus YDL185W, strain tfp1, hits give low values",1
same,normalized growth,"locus YDL192W, strain arf1, hits give low values",0.972
same,normalized growth,"locus YDR101C, strain arx1, hits give low values",0.987
same,normalized growth,"locus YDR150W, strain NUM1, hits give low values",1.02
same,normalized growth,"locus YDR162C, strain NBP2, hits give low values",1.06
same,normalized growth,"locus YDR318W, strain mcm21, hits give low values",0.998
same,normalized growth,"locus YDR388W, hits give low values",0.997
same,normalized growth,"locus YDR502C, strain sam2, hits give low values",1
same,normalized growth,"locus YEL061C, strain CIN8, hits give low values",1.01
same,normalized growth,"locus YER110C, hits give low values",0.99
same,normalized growth,"locus YER155C, strain BEM2, hits give low values",1.02
same,normalized growth,"locus YER167W, strain BCK2, hits give low values",1.01
same,normalized growth,"locus YGL078C, strain dbp3, hits give low values",0.995
same,normalized growth,"locus YGL086W, strain mad1, hits give low values",0.986
same,normalized growth,"locus YGL248W, strain PDE1, hits give low values",1.03
same,normalized growth,"locus YGR135W, strain pre9, hits give low values",1.01
same,normalized growth,"locus YGR252W, strain gcn5, hits give low values",1
same,normalized growth,"locus YHR030C, strain SLT2, hits give low values",1.02
same,normalized growth,"locus YHR079C, strain IRE1 (second series), hits give low values",0.984
same,normalized growth,"locus YHR094C, strain hxt1, hits give low values",0.996
same,normalized growth,"locus YHR129C, strain ARP1, hits give low values",1.02
same,normalized growth,"locus YHR200W, strain rpn10, hits give low values",0.995
same,normalized growth,"locus YIL066C, strain RNR3, hits give low values",1.02
same,normalized growth,"locus YIL073C, strain SPO22, hits give low values",0.971
same,normalized growth,"locus YIL125W, strain kgd1, hits give low values",0.987
same,normalized growth,"locus YIR030C, strain dcg1, hits give low values",0.998
same,normalized growth,"locus YJL095W, strain BCK1, hits give low values",1.02
same,normalized growth,"locus YJL134W, strain LCB3, hits give low values",1.02
same,normalized growth,"locus YJL168C, strain set2, hits give low values",1.01
same,normalized growth,"locus YJL187C, strain SWE1 (second series), hits give low values",1.03
same,normalized growth,"locus YJR043C, strain POL32, hits give low values",1.03
same,normalized growth,"locus YKL009W, strain mrt4, hits give low values",0.976
same,normalized growth,"locus YKL068W, hits give low values",1.01
same,normalized growth,"locus YKL085W, strain MDH1 (second series), hits give low values",0.99
same,normalized growth,"locus YKL085W, strain MDH1, hits give low values",0.99
same,normalized growth,"locus YKR001C, strain vps1, hits give low values",0.864 (active)
same,normalized growth,"locus YLR039C, strain RIC1, hits give low values",1.01
same,normalized growth,"locus YLR058C, strain SHM2, hits give low values",1.02
same,normalized growth,"locus YLR102C, strain apc9, hits give low values",0.994
same,normalized growth,"locus YLR262C, strain YPT6, hits give low values",1.03
same,normalized growth,"locus YLR268W, strain sec22, hits give low values",0.985
same,normalized growth,"locus YLR330W, strain CHS5, hits give low values",1.02
same,normalized growth,"locus YLR342W, strain FKS1 (second series), hits give low values",1.01
same,normalized growth,"locus YLR371W, strain rom2, hits give low values",0.994
same,normalized growth,"locus YLR418C, strain cdc73, hits give low values",1.01
same,normalized growth,"locus YML016C, strain PPZ1, hits give low values",1.02
same,normalized growth,"locus YML032C, strain rad52, hits give low values",0.997
same,normalized growth,"locus YML124C, strain tub3, hits give low values",0.995
same,normalized growth,"locus YMR078C, strain ctf18, hits give low values",1
same,normalized growth,"locus YMR223W, strain ubp8, hits give low values",1.01
same,normalized growth,"locus YMR263W, strain SAP30, hits give low values",1.03
same,normalized growth,"locus YMR307W, strain GAS1, hits give low values",1.08
same,normalized growth,"locus YNL067W, strain RPL9B, hits give low values",1.02
same,normalized growth,"locus YNL233W, strain BNI4, hits give low values",1.03
same,normalized growth,"locus YNL250W, strain rad50, hits give low values",1.01
same,normalized growth,"locus YNL271C, strain bni1, hits give low values",0.999
same,normalized growth,"locus YNL298W, strain CLA4, hits give low values",1.03
same,normalized growth,"locus YNL307C, strain MCK1, hits give low values",0.995
same,normalized growth,"locus YNR052C, strain pop2, hits give low values",0.989
same,normalized growth,"locus YOL006C, strain TOP1, hits give low values",1.03
same,normalized growth,"locus YOL012C, strain htz1",0.879
same,normalized growth,"locus YOL147C, strain pex11, hits give low values",0.987
same,normalized growth,"locus YOR061W, strain CKA2, hits give low values",1.02
same,normalized growth,"locus YOR069W, strain VPS5, hits give low values",1.02
same,normalized growth,"locus YOR136W, strain idh2, hits give low values",0.991
same,normalized growth,"locus YOR144C, strain elg1, hits give low values",0.987
same,normalized growth,"locus YOR184W, strain ser1, hits give low values",0.977
same,normalized growth,"locus YOR316C, strain cot1, hits give low values",0.998
same,normalized growth,"locus YPR119W, strain clb2, hits give low values",0.983
same,normalized growth,"locus YPR141C, strain kar3, hits give low values",0.994
same,normalized growth,"locus YPR163C, strain tif3, hits give low values",0.997
same,normalized growth,"locus YPR167C, strain met16, hits give low values",0.99
same,normalized growth,"strain wtn01, hits give low values",0.966
